The record followed here is publication PMC4552634, “A New Set of Chemical Starting Points with Plasmodium falciparum Transmission-Blocking Potential for Antimalarial Drug Discovery” (PLoS ONE, 2015).

The whole screen tested about 13,000 compounds, of which about 3,200 (25%) showed an effect of 50% or more. The list shows a part of the results.

This assay concerns P. falciparum stage V gametocytes. The arrangement: BacTiter-Glo ATP luminescence viability of purified stage V gametocytes in 384-well plates, per cent inhibition versus DMSO. Particulars: 48 h, 5 µM; inhibitor.
The % Inhibition is the change of the read-out against control, counted positive when it falls. As to `O=C(NCCCN1CCCC1=O)NCc1ccccc1` [TCMDC-123844], the “% Inhibition” value was determined as 3.062%.
For `CCCOc1ccc(CCNCCCCNCCc2ccc(OCCC)c3ccccc23)c2ccccc12` [TCMDC-137952], the “% Inhibition” value is reported as 124.7%.
To `NC(N)=NN=Cc1cc2ccccc2c2ccccc12` [TCMDC-137671] belongs 48.28%; to `NC(=O)c1cc2nc(Nc3ccc(F)cc3)nc(NC3CCC3)c2[nH]1` [TCMDC-137003], -67.45%; to `O=C(NCCCc1ccccc1)c1ccc(O)c(-c2cc(Cl)cc(Cl)c2)c1` [TCMDC-140159], -73.77%.
As to `COc1cc(Cc2cnc3nc(N)nc(N)c3c2C)cc(OC)c1OC` [TCMDC-138058], the “% Inhibition” value came out at -6.965%.
Under `CCN(CC)CCNC(=O)c1ccc(NC(=O)c2cc3c(C)nn(-c4ccc(Cl)cc4)c3s2)cc1` [TCMDC-124020] stands 26.74%.
Regarding `CC(=O)N(Cc1ccccc1-c1cccc(CNCc2ccc3c(c2)OCO3)c1)C1CCN(Cc2ccccc2)CC1` [TCMDC-140526], the “% Inhibition” value was 86.49%.
Turning to `O=C(/C=C/c1ccc(C(F)(F)F)cc1)NCCCCCN1CCCN(C(=O)Nc2ccc(Cl)cc2)CC1` [TCMDC-136106], the “% Inhibition” value was -46.09%.
On to `Cc1c[nH]c2cc(/C=C/C(=O)NC3CCC(CCN4CCc5ccc(C#N)cc5CC4)CC3)ccc12` (centres unmarked) [TCMDC-139663], for which the “% Inhibition” value is on record as 21.27%.
Regarding `COc1c(C2CCN(CCCCNC(=O)c3ccc(-c4ccc(Cl)cc4)c(O)c3)CC2)ccc2c1CCCC2` [TCMDC-134282], the “% Inhibition” value was found to be 111.5%.
To `CC(C)(CNC(=O)C1CCN(Cc2ccc(Cl)cc2)CC1)c1nc(-c2ccc(Cl)c(O)c2)c(-c2ccncc2)[nH]1` [TCMDC-141138] belongs -35.73%.
With `CC1(C)N=C(NC(=O)c2cc([N+](=O)[O-])cc([N+](=O)[O-])c2)N=C(N)N1OCc1cccc2ccccc12` [TCMDC-131584], the “% Inhibition” value is reported as -17.03%.
With `O=C(Nc1cccc(-c2nc3ccccc3[nH]2)c1)c1cccc(NC(=O)c2ccco2)c1` [TCMDC-125185], the “% Inhibition” value is 18.17%.
To `Cn1cncc1C(=O)Nc1cccc(-c2ccc(-c3nc4cc(F)ccc4[nH]3)s2)c1` [TCMDC-137066] belongs 61.93%; to `Cc1cc(NC(=O)NCCN2CCC(NC(=O)c3cccc(Br)c3)C2)c2ccccc2n1` (centres unmarked) [TCMDC-136175], 92.91%.
As for `Cc1cc(N2CCN(CC3CCN(C)CC3)CC2)nc(Nc2ccc(Br)cc2)n1` [TCMDC-137016], the “% Inhibition” value is listed as 54.5%.
For `O=C(NC1CCN(Cc2ccccc2)CC1)c1ccc(CNC2CCN(Cc3ccccc3)CC2)cc1` [TCMDC-140787], the “% Inhibition” value stood at 27.85%.
Turning to `COc1cc(NC(=O)N2CCOC(CCN3CCC(c4ccccc4)CC3)(c3ccc(Cl)c(Cl)c3)C2)cc(OC)c1` (stereo not drawn) [TCMDC-135343], the “% Inhibition” value came to -16.83%.
To `CC(=O)Nc1ccc(C(=O)Nc2ccc(-c3cccc(-c4nc5c(C)cccc5[nH]4)c3)cc2)cn1` [TCMDC-136831] belongs 74.93%; to `COc1ccc(C2N=C(N)N=C(N)N2c2ccc(Cl)cc2)cc1OC` (stereo not drawn) [TCMDC-123670], -7.954%.
Under `O=C(Nc1ccc(C(F)(F)F)cc1)c1cccc(S(=O)(=O)NCC2CCCN(CC3CCCCC3)C2)c1` (stereo not drawn) [TCMDC-133673] stands -19.66%.
On to `CCC(Cc1cnc2nc(N)nc(N)c2n1)c1ccc(C(=O)O)cc1` (stereo not drawn) [TCMDC-137331], for which the “% Inhibition” value is reported as 24.52%.
Take `C=C(C)CSc1nc2c(c(=O)n1Cc1ccco1)C1(CCCCC1)Cc1ccccc1-2` [TCMDC-123895]: the “% Inhibition” value was 6.726%.
In the case of `Cc1ccc(Cn2cnc3cc(C(=O)Nc4ccc(-c5ccc(CN(C)C)cc5)cc4)ccc3c2=O)o1` [TCMDC-132364], the “% Inhibition” value is reported as 111.6%.
For `CCc1cn2c3c(cc(C(=O)N[C@@H](Cc4ccccc4)[C@H](O)CN[C@@H](C)CC)cc13)N(C)S(=O)(=O)CC2` [TCMDC-135801], the “% Inhibition” value is listed as 46.03%.
Turning to `CC(C)(C)CNc1noc(-c2sccc2Br)n1` [TCMDC-134187], the “% Inhibition” value is given as -20.57%.
To `CN1CCN(c2ccnc3ccc(NC(=O)Nc4ccc5c(c4)CCC5=O)cc23)CC1` [TCMDC-139266] belongs 0.4556%; to `CCOc1ccc(-c2nonc2NC(=O)c2ccc(Cl)cc2)cc1OCC` [TCMDC-125210], 29.52%.
`N#Cc1ccc(OCCN(Cc2ccccc2C(F)(F)F)c2ccc(C#N)c(C(F)(F)F)c2)cc1` [TCMDC-132799]: the “% Inhibition” value is recorded as 28.83%.
On to `O=S(=O)(c1c(Cl)cc(Cl)cc1Cl)N1CCCCC(c2ccc(C(F)(F)F)cc2)=N1` [TCMDC-134541], for which the “% Inhibition” value was determined as 71.02%.
For the compound `Cn1nc(-c2ccc(NC(=O)Nc3ccc4ccccc4c3)c(F)c2)c2cnc(NCCN3CCOCC3)nc21` [TCMDC-141561], the “% Inhibition” value is reported as 17%.
Take `Cc1ccc2[nH]ncc2c1N(CC1CCCCC1)c1ccnc(Nc2ccc(OCC(O)CN3CC=CCC3)cc2)n1` (stereo not drawn) [TCMDC-138794]: the “% Inhibition” value is 108.6%.
Under `COc1cc(NC(=O)c2cccs2)c(C(=O)NCc2ccc(C)cc2)cc1OC` [TCMDC-125007] stands 20.88%; under `CNC(=O)c1c(NC(=O)c2cccs2)sc2c1CCCC2` [TCMDC-125739], -2.665%; under `OC1CCCN(Cc2cccc(-c3ccc(-c4nc5ccccc5[nH]4)cc3)c2)C1` (centres unmarked) [TCMDC-133817], -22.44%.
On to `O=C(Cn1c(SCc2cccc(F)c2F)cc(=O)c2ccccc21)N(CCn1ccnc1)Cc1ccc(-c2ccc(C(F)(F)F)cc2)cc1` [TCMDC-141468], for which the “% Inhibition” value was 91.6%.
To `Cc1cccc2nc(-c3cccc(-c4cccc(CNCCc5cccn5C)c4)c3)[nH]c12.O=C(O)C(F)(F)F` [TCMDC-132685] belongs -19.68%; to `CC(Oc1ccc(Cl)cc1Cl)c1nc(-c2ccc(NC(=O)c3ccco3)cc2)no1` (stereo not drawn) [TCMDC-124355], -1.611%.
To `COC(=O)c1sc(-c2ccc(Cl)cc2)cc1N(CCCN1CCC(N2CCCCC2)CC1)S(=O)(=O)c1ccc(C)cc1` [TCMDC-135561] belongs 98.34%; to `Cc1cc(C(=O)N[C@H]2CCN(Cc3ccc(OCCCN(C)C)cc3)C2)ccc1Br` [TCMDC-140368], 17.03%; to `CN(CCCCNC(=O)/C=C/c1ccccc1)C1CC2(CCN(C(=O)OC(C)(C)C)CC2)c2ccccc21` (stereo not drawn) [TCMDC-132882], -12.8%.
In the case of `CSc1ccc(CN2CCC(CNC(=O)c3cc(-c4ccccc4F)cs3)C2)cc1.O=C(O)C(F)(F)F` (stereo not drawn) [TCMDC-134460], the “% Inhibition” value worked out at 78.38%.
Under `Nc1ncc(-c2cn[nH]c2)cc1-c1nc2ncc(Cl)cc2[nH]1` [TCMDC-133562] stands -10.74%.
To `C=CCOc1ccccc1CNCC(O)c1cccc(C(F)(F)F)c1` (stereo not drawn) [TCMDC-140394] belongs 31.37%.
To `OCCN1CCN(C(=S)NC2CCCCC2)CC1` [TCMDC-123848] belongs -10.92%.
On to `C=CCc1ccccc1OCC(O)CN(C1CCCCC1)C1CCCCC1` (centres unmarked) [TCMDC-123906], for which the “% Inhibition” value is on record as -42.05%.
For the compound `Nc1nc2c(cnn2CCCCCCCP(=O)(O)O)c(=O)[nH]1` [TCMDC-137339], the “% Inhibition” value is 21.15%.
In the case of `FC(F)(F)c1ccc2[nH]c(-c3ccc(-c4ccc(CN5CCN(c6ccncc6)CC5)cc4)s3)nc2c1.O=C(O)C(F)(F)F` [TCMDC-132920], the “% Inhibition” value came out at -8.718%.
Under `CC(C)CCN1CCCN(Cc2ccc(C(=O)NCc3ccc(Cl)cc3)cc2)CC1` [TCMDC-136452] stands -12.3%; under `CC1(C)N=C(N)N=C(N)N1c1cccc(I)c1` [TCMDC-138037], -1.195%; under `CC(C)=CCc1c(-c2ccc(O)cc2O)oc2c3c(cc(O)c2c1=O)OC(C)(C)C=C3` [TCMDC-124149], 26.1%.
To `CCOC(=O)CNCC(=O)c1ccc(OCc2ccccc2)cc1` [TCMDC-131777] belongs 33.46%; to `CCc1cn2c3c(cc(C(=O)N[C@@H](Cc4cccc(Cl)c4)[C@H](O)CNC4CCCCC4)cc13)N(C)S(=O)(=O)CC2` [TCMDC-135649], 39.17%; to `CC(c1cccc(Nc2nccc(-c3c(-c4cccc(NC(=O)c5c(F)cccc5F)c4)nn4ncccc34)n2)c1)S(C)(=O)=O` (centres unmarked) [TCMDC-135696], -68.26%.
To `CN1CCN(CCCN(Cc2ccc(-c3ccc(CNC4CCCC4)cc3)cc2)C(=O)CCC2CCCC2)CC1` [TCMDC-140560] belongs 99.06%; to `COc1cc(NC(=O)c2sc(-c3ccc(Cl)cc3)cc2NC(=O)c2cccnc2)ccc1OCCN1CCCC1` [TCMDC-135397], 125.5%.
With `CS(=O)(=O)c1ccc(CCNCc2ccc(-c3ccc(CNC4CCN(Cc5ccccc5)CC4)cc3)nc2)cc1` [TCMDC-141614], the “% Inhibition” value was 33.12%.
Under `Cc1ccc(NC(=O)c2ccc(CN3CCCN(Cc4cccc(C#N)c4)CC3)cc2)cc1F` [TCMDC-136394] stands -18.71%; under `Cc1ccc(CN2CCCN(Cc3ccc(C(=O)Nc4ccc(Cl)cc4)cc3)CC2)s1` [TCMDC-136414], 86.68%.
Under `COc1ccccc1C1CC(c2ccc(Br)cc2)=NN1C(=O)c1ccccc1` (centres unmarked) [TCMDC-125622] stands 32.36%; under `CS(=O)(=O)CCNCc1ccc(-c2ccc3c(Nc4ccc(Cl)cc4F)ccnc3c2)o1` [TCMDC-138445], 0.4033%; under `COc1cccc(OC2CCN(C(=O)c3ccc(-c4ccc(N5CCCC5=O)cc4C)cc3)CC2)c1` [TCMDC-136524], 29.3%.
Under `O=C(/C=C/c1ccc(Cl)c(Cl)c1)NCCCCN1CCCN(C(=O)Nc2cc(Cl)cc(Cl)c2)CC1` [TCMDC-135929] stands -18.98%.
Turning to `CCc1cn2c3c(cc(C(=O)N[C@@H](Cc4cccc(F)c4)[C@H](O)CNC4CCOCC4)cc13)N(C)S(=O)(=O)CC2` [TCMDC-135661], the “% Inhibition” value is reported as 11.24%.
